Assay [1] addresses Luciferin 4-monooxygenase (Photinus pyralis) (UniProt P08659). The assay is described as follows: qHTS assay to identify small molecule inhibitors of firefly luciferase (AID 1224835). Further: nearly all actives have a fitted effect of over 25% in size. The method in brief: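 Quantitative HTS format; KM concentrations of both substrates. Purified P. pyralis FLuc activity quantified from luminescence images.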
Assay [2] is described as follows: qHTS assay to identify small molecule agonists of the constitutive androstane receptor (CAR) signaling pathway - cell viability counter screen (AID 1224836). Further: nearly all actives have a fitted effect of over 45% in size. Summed up: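 Fluorescence from CellTiter-Fluor indicates live cells after 23 h exposure. The human hepatoma line expresses hCAR and a CYP2B6-2.2kb reporter. Incubation medium contains 0.75 uM PK11195 (final).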

Assay [3] concerns the target Nuclear receptor subfamily 1 group I member 3 (Homo sapiens) (UniProt Q14994). The assay is described as follows: qHTS assay to identify small molecule antagonists of the constitutive androstane receptor (CAR) signaling pathway (AID 1224838).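 Further: HepG2 cells stably expressing hCAR with CYP2B6 luciferase reporter stimulated by CITCO; nearly all actives have a fitted effect of over 40% in size.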 The method in brief:
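Quantitative HTS in double-stable HepG2-CYP2B6-hCAR cells. After 4 h plating, cells get compound (15 concentrations) and CITCO at 50 nM final, incubate 24 h at 37 C, then ONE-Glo luminescence is read.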

Assay [4] shares this target. The assay is described as follows: qHTS assay to identify small molecule agonists of the constitutive androstane receptor (CAR) signaling pathway (AID 1224839).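 Further: HepG2 cells stably carrying human CAR and a CYP2B6 luciferase reporter; nearly all actives have a fitted effect of over 15% in size.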 The method in brief:
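Stable hCAR/CYP2B6-2.2kb HepG2 line in DMEM with 10% FBS; compounds (15 concentrations) and 0.75 uM PK11195 final, 24 h at 37 C/5% CO2, then ONE-Glo luminescence after 30 min.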
(In general: qHTS replaces the single test concentration by a dilution series.)

The nature of assay [5]: qHTS assay to identify small molecule antagonists of the estrogen related receptor signaling pathway with the pleiotropic PPARgamma coactivator (PGC) from Tox21 10K library - cell viability counter screen (AID 1224840; active means well fitted cell-killing curve with a large enough effect in the repeat runs, not every such curve was filed as active; further: nearly all actives have a fitted effect of over 40% in size). The method in brief: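 Compounds in DMSO, alongside positive and negative controls, were pinned onto PGC/ERR cells (2,000 per well). Exposure lasted 17.5 hours at 37 C, followed by a 30-minute CellTiter-Fluor incubation and fluorescence reading.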

In assay [6] the target is Thyrotropin receptor (Homo sapiens) (UniProt P16473). The assay is described as follows: qHTS assay to identify small molecule agonists of the thyroid stimulating hormone receptor (TSHR) signaling pathway (AID 1224843; calls by dose curve; further: nearly all actives have a fitted effect of over 45% in size). Summed up: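 TSHR-expressing HEK293 cells (800 per well) were exposed to compounds for 30 min at room temperature. cAMP was then detected by HTRF competition with cAMP-d2 and anti-cAMP cryptate, read after 1 h at room temperature. Fifteen concentrations, triplicate.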
Thyrotropin receptor (Homo sapiens), sequence (P16473 whole entry, looked up): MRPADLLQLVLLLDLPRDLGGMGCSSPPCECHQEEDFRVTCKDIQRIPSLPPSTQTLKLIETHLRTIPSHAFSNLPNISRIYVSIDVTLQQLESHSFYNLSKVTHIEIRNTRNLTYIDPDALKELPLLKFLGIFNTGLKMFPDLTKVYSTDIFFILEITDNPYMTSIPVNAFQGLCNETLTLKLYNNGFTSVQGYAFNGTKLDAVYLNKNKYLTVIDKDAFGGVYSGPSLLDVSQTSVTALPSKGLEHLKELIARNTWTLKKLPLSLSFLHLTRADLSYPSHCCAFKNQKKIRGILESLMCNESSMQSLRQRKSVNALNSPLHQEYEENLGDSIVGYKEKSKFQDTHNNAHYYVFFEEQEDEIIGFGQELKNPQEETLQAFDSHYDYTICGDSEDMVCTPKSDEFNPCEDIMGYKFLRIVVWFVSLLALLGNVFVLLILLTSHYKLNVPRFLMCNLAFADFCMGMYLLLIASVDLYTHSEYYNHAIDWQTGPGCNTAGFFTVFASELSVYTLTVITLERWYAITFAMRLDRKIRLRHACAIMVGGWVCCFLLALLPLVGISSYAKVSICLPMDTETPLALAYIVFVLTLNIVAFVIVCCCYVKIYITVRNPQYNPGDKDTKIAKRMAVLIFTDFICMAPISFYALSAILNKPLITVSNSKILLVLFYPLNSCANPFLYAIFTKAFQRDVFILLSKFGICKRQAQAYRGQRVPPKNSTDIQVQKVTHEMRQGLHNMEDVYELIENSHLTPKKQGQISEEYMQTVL

The nature of assay [7]: qHTS assay to identify small molecule agonists of the hypoxia (HIF-1) signaling pathway - cell viability counter screen (AID 1224844; calls by dose curve; further: nearly all actives have a fitted effect of over 50% in size). Summed up:
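Luminescent ATP content (CellTiter-Glo, 30 min, room temperature) served as the viability measure in HRE-bla ME-180 cells exposed to compounds for 17 hrs in low-serum medium (0.5% dialyzed FBS).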

Assay [8] is described as follows: qHTS assay to identify small molecule agonists of H2AX (AID 1224845; active means well fitted activation curve with a large enough effect in the signal ratio in the repeat runs, not every such curve was filed as active; the % refers to the signal ratio). Summed up: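 Wild-type CHO-K1 cells plated overnight, then exposed 3 hr at 37C to compounds at 15 concentrations (0.76% DMSO). Lysed, then HTRF anti-pH2AX(S139)-cryptate/anti-H2AX-d2 detection after 24 hr at room temperature; emissions 665 and 620 nm.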
Assay [9] in a line: qHTS assay to identify small molecule agonists of the hypoxia (HIF-1) signaling pathway (AID 1224846; active means well fitted activation curve with a large enough effect in the signal ratio in the repeat runs, not every such curve was filed as active; the % refers to the signal ratio). Summed up: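 Measured by blue/green FRET after loading CCF4-AM: beta-lactamase expressed from a hypoxia response element in ME-180 cells. Test agents were delivered in DMSO and left 17 hrs; cells had been plated 5 hrs earlier in low-serum (0.5% dialyzed FBS) medium.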
Assay [10] can be described thus: qHTS assay to identify small molecule agonists of H2AX - cell viability counter screen (AID 1224847; calls by dose curve; further: top concentration of the series differs between compounds; nearly all actives have a fitted effect of over 30% in size). Summed up:
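Viability of CHO-K1 (wild type) cells after 3 hr compound exposure was measured by CellTiter-Glo luminescence.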

The nature of assay [11]: qHTS RealTime-Glo MT Cell Viability Assay in HepG2 cells - 24 hour (AID 1224867). Further: nearly all actives have a fitted effect of over 50% in size. The method in brief: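 HepG2 suspension premixed with RealTime-Glo reagents is plated at 600 cells per well and left 5 h at 37 C/5% CO2. Compounds in DMSO then go in, and bioluminescence reflecting viable cell number is recorded over 40 h.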
A short description of assay [12]: qHTS RealTime-Glo MT Cell Viability Assay in HEK293 cells - 32 hour (AID 1224868). Further: top concentration of the series differs between compounds; nearly all actives have a fitted effect of over 50% in size. Summed up: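 Reads taken at 0, 8, 16, 24, 32 and 40 h from the same wells. HEK293 cells (600/well) carried RealTime-Glo reagents from seeding, with compound added after a 5 h settle at 37 C.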
Assay [13] can be described thus: A CellTox Green Cytotoxicity Assay to monitor cytotoxicity in HEK293 cells - 0 hour (AID 1224869). Further: nearly all actives have a fitted effect of over 50% in size. Summed up: (§1)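 Each value comes from one timepoint of a single continuous run in which HEK293 cells with CellTox Green were exposed to compound for up to 40 h at 37 C, dye fluorescence rising with cell death.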
The nature of assay [14]: qHTS RealTime-Glo MT Cell Viability Assay in HepG2 cells - 40 hour (AID 1224870). Further: nearly all actives have a fitted effect of over 50% in size. Summed up:
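HepG2 cells mixed with RealTime-Glo MT reagents (NanoLuc plus cell-permeant prosubstrate) were seeded at 600 cells/well, incubated 5 h at 37 C/5% CO2, then pinned with compounds in DMSO; nonlytic luminescence tracked viability during 40 h treatment.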

Assay [15] can be described thus: A CellTox Green Cytotoxicity Assay to monitor cytotoxicity in HEK293 cells - 40 hour (AID 1224871). Further: nearly all actives have a fitted effect of over 45% in size. Further: potency means the concentration at half of the fitted maximal effect. The method in brief: as §1
Assay [16] can be described thus: qHTS assay to identify small molecule antagonists of the estrogen related receptor signaling pathway with the pleiotropic PPARgamma coactivator (PGC) from Tox21 10K library (AID 1224841; call rule not given here). The method in brief:
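Compound exposure ran 18 hours at 37 C in PGC/ERR cells (2,000/well) that had first rested 6 hours in a 37 C/5% CO2 incubator. Luciferase activity was then detected with One-Glo after a 30-minute room-temperature step.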

Assay [17] is described as follows: qHTS assay to identify small molecule agonists of the estrogen related receptor signaling pathway with the pleiotropic PPARgamma coactivator (PGC) from Tox21 10K library (AID 1224842). Further: nearly all actives have a fitted effect of over 15% in size. Summed up: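 PGC/ERR reporter cells (NTP line) were seeded 2,000 per well, rested 6 h at 37 C/5% CO2, then pin-dosed with compounds in DMSO for 18 h at 37 C; luciferase read by One-Glo luminescence after 30 min at room temperature.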

Assay [18] is described as follows: qHTS assay to identify small molecule agonists of the estrogen related receptor (ERR) signaling pathway from Tox21 library (AID 1224849; calls by dose curve; further: nearly all actives have a fitted effect of over 15% in size). Particulars: ERR reporter cell line, ONE-Glo luciferase, 18 h; at 92.4 µM (top of the series) unless noted. The method in brief: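 We plated ERR reporter cells, waited 6 h, added compounds in DMSO by pin tool and incubated them 18 h at 37 C. ONE-Glo was then added and luminescence read after 30 min.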

A short description of assay [19]: qHTS assay to identify small molecule antagonists of the constitutive androstane receptor (CAR) signaling pathway - cell viability counter screen (AID 1224837). Further: nearly all actives have a fitted effect of over 45% in size. The method in brief:
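Fluorescence from CellTiter-Fluor served as the viability signal. Human hepatoma HepG2 cells stably bearing hCAR and CYP2B6-2.2kb received compound plus CITCO (50 nM final) for 23 hr.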

Assay [20] is described as follows: qHTS assay to identify small molecule antagonists of the estrogen related receptor (ERR) signaling pathway from Tox21 library (AID 1224848). Further: nearly all actives have a fitted effect of over 50% in size. Summed up:
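Cells: ERR line, 2,000/well; 6 h preincubation 37 C/5% CO2. Cpd in DMSO via pin tool; 18 h, 37 C. ONE-Glo, 30 min RT, luminescence.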

SMILES strings stand for the structures. A number with no mark means an inactive call. Records with an inconclusive call do not appear. Active and inactive are the calls of the source. Unless noted, the call rests on the fitted dose curve; in most records, active means well fitted curve in the direction sought with a large enough effect in the repeat runs; inconclusive means weak or mixed curves; inactive means no such curve, though single readings can be large; an effect the other way counts as inactive or inconclusive.
On the % scale 0 is the no-effect control and ±100 the full control effect.

Luciferin 4-monooxygenase (Photinus pyralis), sequence (P08659 whole entry, looked up): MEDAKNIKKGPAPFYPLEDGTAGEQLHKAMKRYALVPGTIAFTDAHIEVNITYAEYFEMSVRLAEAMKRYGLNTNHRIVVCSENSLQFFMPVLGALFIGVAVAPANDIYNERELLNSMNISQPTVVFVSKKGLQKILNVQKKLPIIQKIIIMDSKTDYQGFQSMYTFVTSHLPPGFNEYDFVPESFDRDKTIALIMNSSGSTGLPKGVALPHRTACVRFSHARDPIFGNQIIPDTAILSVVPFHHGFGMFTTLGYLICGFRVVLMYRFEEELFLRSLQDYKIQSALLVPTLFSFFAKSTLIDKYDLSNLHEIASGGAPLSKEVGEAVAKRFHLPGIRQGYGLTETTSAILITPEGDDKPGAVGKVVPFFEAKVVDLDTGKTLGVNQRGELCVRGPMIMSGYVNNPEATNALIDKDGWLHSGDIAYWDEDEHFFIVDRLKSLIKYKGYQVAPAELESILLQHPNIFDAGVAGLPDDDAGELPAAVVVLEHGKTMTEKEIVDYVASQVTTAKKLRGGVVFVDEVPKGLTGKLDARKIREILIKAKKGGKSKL
Nuclear receptor subfamily 1 group I member 3 (Homo sapiens), sequence (Q14994 whole entry, looked up): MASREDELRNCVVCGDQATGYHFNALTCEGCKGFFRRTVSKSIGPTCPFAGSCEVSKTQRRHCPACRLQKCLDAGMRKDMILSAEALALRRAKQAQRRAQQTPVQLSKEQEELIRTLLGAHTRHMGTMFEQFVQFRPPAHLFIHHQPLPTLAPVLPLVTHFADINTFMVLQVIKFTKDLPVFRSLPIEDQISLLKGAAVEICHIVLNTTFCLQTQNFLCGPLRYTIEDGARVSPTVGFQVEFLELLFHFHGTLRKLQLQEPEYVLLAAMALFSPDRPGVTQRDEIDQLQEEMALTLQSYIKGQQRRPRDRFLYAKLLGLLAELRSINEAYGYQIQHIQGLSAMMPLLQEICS

With `COc1cc2c(cc1OC)C(=O)CC2`, the Potency result in assay [1], in [2], in assay [4], in assay [6], in [10] and in assay [12] was “inactive” throughout. The Potency entry in [15] is “inactive”. Besides, the call in [3], in [5], in assay [7], in assay [8], in assay [9] and in assay [11] was inactive. For the same molecule, the molecule was called inactive in assay [13] and in [14].

For `CCn1ccc(NS(=O)(=O)c2ccc(N)cc2)nc1=O`, the Potency entry in [1], in assay [2], in [4], in assay [16], in assay [6] and in assay [10] was “inactive” each time. In addition, the Potency result in [12] and in assay [15] was “inactive” each time. For the same molecule, the molecule was called inactive in assay [3], in assay [5], in assay [17], in [7], in assay [8] and in [9]. The outcome in assay [11] and in assay [14] was inactive. Also, the activity change, positive = activation in [18] is 3.61% [at 42.5 µM].

For `Nc1nnc(-c2cccc(Cl)c2Cl)c(N)n1`, the Potency result in [1], in [19], in assay [6], in assay [10] and in [15] was “inactive” each time. The outcome in assay [5], in assay [7] and in assay [8] was inactive.

As for `CN1C(C)(C)CCCC1(C)C`, the Potency result in assay [1], in assay [2], in assay [6], in assay [12] and in [15] was “inactive” each time. Further, the result in [5], in [7], in [8], in assay [11], in assay [13] and in [14] was inactive.

On to `CC[C@H](C)C(=O)O[C@H]1C[C@H](O)C=C2C=C[C@H](C)[C@H](CC[C@@H](O)C[C@@H](O)CC(=O)O)[C@H]21`, for which the Potency entry in assay [1], in [2], in [10], in [12] and in assay [15] was “inactive” in each case. The molecule was classed as inactive in assay [5], in [8], in assay [9], in [11], in [13] and in [14].

`CCCC/C=C/C=C\C=O`: the Potency entry in assay [1], in [2], in [12] and in assay [15] was “inactive” throughout. Further, the molecule was classed as inactive in [5], in [8], in assay [9], in assay [11], in assay [13] and in [14].

In the case of `COc1ccc(OC)c(Cl)c1`, the Potency result in assay [1], in assay [2], in assay [4], in [16], in [6] and in assay [10] was “inactive” throughout. Besides, the Potency result in assay [20], in assay [12] and in assay [15] was “inactive” throughout. Moreover, the molecule was classed as inactive in [3], in [5], in [17], in assay [7], in assay [8] and in assay [9]. For the same molecule, the molecule was classed as inactive in assay [11], in [13] and in assay [14]. Moreover, the activity change, positive = activation in assay [18] is -2.23%.

For the molecule `NCCS`, the Potency entry in assay [1], in assay [2], in assay [16], in [10], in assay [20] and in [12] was “inactive” throughout. For the same molecule, the Potency result in assay [15] is “inactive”. For the same molecule, the molecule was classed as inactive in [5], in [17], in assay [7], in assay [8], in assay [11] and in assay [13]. Also, the result in assay [14] was inactive. Moreover, the activity change, positive = activation in assay [18] was -2.88% [at 42.5 µM].

In the case of `Cc1cccc2nccnc12`, the Potency result in assay [1], in [2], in [6] and in [12] was “inactive” throughout. Also, the molecule was classed as inactive in assay [5], in [7], in assay [8], in assay [9], in assay [11] and in assay [13]. The result in [14] was inactive. Besides, in [15], the Potency is 24.5 µM (active).

These data come from PubChem BioAssay (Tox21).
